Compound activity: PubChem, National Center for Advancing Translational Sciences (NCATS)
Many of the other results were omitted from the sample, so hits are more common in it than they were.
PI5P4K alpha inh: PI5P4K alpha (human) kinase inhibition; P48426; PI5P4Kalpha enzyme, ADP-Glo luminescence, 60 min; active compounds read low; max response, %; 330,000 compounds, 1.2% hits; AID 652105; active = max response of -50% or lower; inconclusive = between -30% and -50%; inactive = -30% or higher; note: value at the top dose of about 77 µM
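Compounds were pin-transferred onto PI5P4Kalpha and substrate in HEPES pH 7.4 buffer with EGTA, CHAPS and 5% DMSO. ATP (5 microM final) started the reaction, which ran 60 minutes at room temperature before ADP-Glo detection.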
Pin1 inhibitor: blocks the human prolyl isomerase Pin1 | Pin1 FP peptide displacement, HiFluor488, 10 min | Q13526 | AID 504891 | 390,000 compounds, 0.009% hits | Potency, µM (titrated, usually from 115 µM), for the others: at the highest dose activity, negative = inhibition, hits mostly inhibitors; active = well fitted inhibition curve with a large enough effect in the polarisation, with a control signal flat, not every such curve was filed as active; inconclusive = small, poorly fitted or top-dose-only effect, or effect the other way, or a change in a side signal; inactive = no such curve, though single readings can be large or run the other way; the % refers to the polarisation; note: potency is the fitted concentration of half-maximal effect
Target sequence (Q13526 whole entry, looked up): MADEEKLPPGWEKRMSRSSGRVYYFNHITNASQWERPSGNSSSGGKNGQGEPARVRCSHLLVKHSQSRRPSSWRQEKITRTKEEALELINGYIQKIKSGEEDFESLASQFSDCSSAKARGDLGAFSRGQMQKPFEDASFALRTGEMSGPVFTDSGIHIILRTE
PGK inhibitor: T. brucei PGK inhibition; P07378; PGK/GAPDH coupled, Kinase-Glo luminescence, 60 min; Potency, µM (top dose mostly 57.5 µM), for inactives: top-dose activity change, negative = inhibition, usual class: inhibitors; 380,000 compounds, 0.043% hits; AID 602233; active = well fitted inhibition curve with a large enough effect; inconclusive = small, poorly fitted or top-dose-only effect; inactive = no such curve, though single readings can be large or run the other way; note: potency is the fitted concentration of half-maximal effect; nearly all actives have a fitted effect of over 60% in size
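Recombinant glycosomal PGK reaction used 1,3-bisphosphoglycerate generated in-well by GAPDH (100nM final) in 100mM TEA pH 7.6, 5mM MgCl2, 0.01% Tween-20. After 60 minutes at room temperature, ATP was read by Kinase-Glo Plus luminescence end-point.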
PI4K2A inh: PI4K2A (human) kinase inhibition. activity change, negative = inhibition, % at 76.9 µM. Q9BTU6. AID 1346378. purified PI4K2A, ADP-Glo luminescence, 1 h; active compounds read low. 420,000 compounds, 0.13% hits; in the data active = activity change below about -50%; inconclusive = mostly about -30% to -49%;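 note: -100% = wells without enzyme as full effect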
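PI4K2A activity was measured by ADP-Glo luminescence: enzyme (4 ug/mL stock) and phosphatidylinositol (1.2 mM stock) in Tris pH 7.5/MgCl2/EGTA/Triton X-100 buffer were reacted with ATP (300 microM stock) for one hour at ambient temperature.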
Active calls of the source: *; i = inactive; ? = inconclusive; / = not tested or not shown. Unless noted, % is set by controls: 0 for no effect and ±100 for the full control effect.

SMILES	PI5P4K alpha inh	Pin1 inhibitor	PGK inhibitor	PI4K2A inh
CCOC(=O)COc1ccc(/C=C2\C(=O)NC(=S)N(c3ccc(OC)cc3)C2=O)cc1OC	-56*	-17%	1%	-5
O=C1NC(=O)N(Cc2ccco2)C(=O)/C1=C/c1cccn1CCOc1ccccc1Cl	-52*	33%	-19%	?
Cc1ccccc1N1C(=O)NC(=O)/C(=C\c2cc(Br)c(N3CCOCC3)o2)C1=O	-75*	?	-10%	-21
C[C@]12CC[C@H]3[C@@H](CCC4=CC(=O)CC[C@@H]43)[C@@H]1CC[C@@H]2OC(=O)CCC1CCCCC1	/	/	/	-1
CC(C)c1ccc(-n2c(O)c(/C=N/NC(=O)c3ccccc3O)c(=O)[nH]c2=S)cc1	-65*	41%	0%	2
O=C(O)Cn1cc(/C=C2\C(=O)NC(=O)N(Cc3ccco3)C2=O)c2ccccc21	?	32%	?	?
CN(C)C1C(=O)C(C(N)=O)=C(O)C2(O)C(=O)C3=C(O)c4c(O)cccc4C(C)(O)C3CC12 (stereo not drawn)	-9	8%	-5%	-8
COc1cccc(C(=O)c2cn(CC(=O)Nc3cc(Cl)c(OC)cc3OC)c3nc(C)ccc3c2=O)c1	/	?	i	-10
CCCCC(=O)N/N=C/c1c(O)n(Cc2ccco2)c(=O)[nH]c1=O	?	29%	-6%	-6
O=C1NC(=O)N(Cc2ccccc2Cl)C(=O)/C1=C/N1CCOCC1	?	?	-9%	-13
Cc1cc(/C=C2\C(=O)NC(=O)N(c3ccc(F)cc3)C2=O)c(C)n1-c1cccc(C(=O)O)c1	-50*	25%	11%	-8
C=CCc1cc(C=C2C(=O)NC(=O)NC2=O)cc(OC)c1OCc1ccc(C(=O)O)cc1	-62*	-11%	-6%	?
COc1cc2c3c(c1OC)Oc1ccc(cc1)C[C@H]1c4c(cc(OC)c(OC)c4Oc4ccc(cc4)C[C@@H]3N(C)CC2)CCN1C	-92*	36%	10%	0
CCN1C(=O)C(=Cc2cc(C)n(C3CC3)c2C)C(=O)N(CC)C1=S	-7	?	i	-2
O=C1NC(=O)N(Cc2ccc(F)cc2)C(=O)/C1=C\C=C\c1ccco1	-75*	?	-10%	-11
N=C1/C(=C\c2ccc(OC(=O)c3ccccc3Cl)cc2)C(=O)N=C2SC(N3CCOCC3)=NN12	-67*	?	-11%	-2
Cc1ccc(NC(=O)NCc2ccc3c(c2)CCN3C(=O)c2ccccc2)c(Cl)c1	/	?	9%	1
COc1ccc(N2C(=O)/C(=C/c3ccc(OC)c(OC)c3)C(=O)NC2=S)cc1	-54*	1%	1%	1
CC#C[C@]1(O)CC[C@H]2[C@@H]3C[C@H](C)C4=CC(=O)CC[C@]4(C)[C@H]3CC[C@@]21C	/	/	/	-5
CCCCN1C(=O)/C(=C/C=C/c2ccco2)C(=O)NC1=S	-85*	?	?	-5
Cc1ccc(N2C(=O)NC(=O)/C(=C\c3cccn3C(C)(C)C)C2=O)cc1	-2	40%	/	-17
COc1cccc(NC(=O)C2CCN(S(=O)(=O)c3cc(-c4noc(C)n4)ccc3C)CC2)c1	/	?	-2%	-3
CCCCN1C(=O)/C(=C\c2ccco2)C(=O)N(CCc2ccccc2)C1=O	-82*	-4%	-14%	-21
O=c1c(O)c(-c2ccc(O)c(O)c2)oc2cc(O)cc(O)c12	-84*	?	?	-2
Cc1cccc(Cn2c(=O)n(Cc3ccc(C(=O)NC4CCN(Cc5ccccc5)CC4)cc3)c(=O)c3ccccc32)c1	/	56%	0%	-8
SMILES	PI5P4K alpha inh	Pin1 inhibitor	PGK inhibitor	PI4K2A inh
CCN1C(=O)C(=Cc2ccc(C)s2)C(=O)N(CC)C1=S	-69*	?	0%	-5
O=C(N/N=C/c1c(O)n(CCc2ccccc2)c(=O)[nH]c1=O)c1ccccc1	-77*	24%	0%	1
O=C(N/N=C/c1c(O)n(C2CCCCC2)c(=S)[nH]c1=O)c1ccccc1O	?	1%	i	-1
O=C(CCl)c1ccc(Cl)cc1Cl	/	/	/	6
COC(=O)COc1ccc(/C=C2\C(=O)NC(=S)N(c3ccc(C)cc3)C2=O)cc1OC	-54*	?	-8%	-3
O=c1cc(-c2ccc(O)c(O)c2)oc2cc(O)cc(O)c12	-95*	?	?	-11
C#CC(O)(C=CCl)CC (stereo not drawn)	/	/	/	-1
O=C1NC(=O)N(c2ccccc2)C(=O)/C1=C\c1ccc([N+](=O)[O-])s1	-74*	?	-29%	-23
O=c1c(C2CC(c3ccc(-c4ccc(Br)cc4)cc3)Cc3ccccc32)c(O)sc2ccccc12 (stereo not drawn)	/	/	/	-7
COc1cc(/C=C2\C(=O)NC(=O)N(CCc3ccc(F)cc3)C2=O)ccc1O	-78*	?	-1%	-53*
